Shown are actives, neighbours in structure and some others; about 21% of the full set was active somewhere.
CHX counter: Cycloheximide Counterscreen for Small Molecule Inhibitors of Shiga Toxin. max response, %. AID 2314, 2010. 300,000 tested, 12% active. cell reporter, cycloheximide protein synthesis inhibition counterscreen; in the data active = max response mostly above about 13%, no sharp cut-off; inactive = mostly below about 14%; also: read at 38.3 µM for the half of the compounds with a filed dose; 0% is about no effect
Pf growth 48h: Primary qHTS for delayed death inhibitors of the malarial parasite plastid, 48 hour incubation; AID 504832, 2011; 310,000 tested, 5.9% active; Potency, µM (series often up to 28.7 µM), for inactives: at the top dose activity change, negative = inhibition, most hits filed as inhibitors; P. falciparum luciferase growth in erythrocytes, 48 h; also: potency is read from the fitted curve at half-maximal effect; % is scaled to controls: 0 for no effect and ±100 for the full control effect
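Cell-based growth assay: transgenic P. falciparum expressing firefly luciferase, cultured in red cells within RPMI 1640 containing 0.5% w/v Albumax, 24 mM bicarbonate and gentamycin. A drop in luciferase activity indicates inhibition.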
Pf growth 96h: Primary qHTS for delayed death inhibitors of the malarial parasite plastid, 96 hour incubation | Potency, µM (highest dose often 28.7 µM), for inactives: at the highest dose activity change, negative = inhibition, actives largely listed as inhibitors | AID 504834, 2011 | 320,000 tested, 6.9% active | P. falciparum luciferase reporter growth, 96 h; also: potency is read from the fitted curve at half-maximal effect; % is scaled to controls: 0 for no effect and ±100 for the full control effect
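Two parasite generations (96 h, 37 C, 5% CO2) of compound exposure in infected erythrocytes (0.05% parasitemia, 2% hematocrit). Luciferase-reporter P. falciparum; decreased luminescence indicates inhibited growth, aimed at apicoplast-acting delayed death.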
NS1 inh: qHTS Assay for Inhibitors of Influenza NS1 Protein Function. Potency, µM (titrated, usually from 46.1 µM), for the others: at the top dose activity, positive = more growth. 270,000 tested, 0.4% active. AID 2326, 2010; calls by dose curve; also: potency is read from the fitted curve at half-maximal effect; actives are rising curves; nearly all actives have a fitted effect of over 50% in size
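S. cerevisiae expressing influenza A NS1, grown in glucose, washed, then diluted 1:100 into pH 6.0 -URA galactose medium with 23 nl compound. Growth recovery read as OD600; NS1-free strain serves as control.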
SARS PLP yeast: qHTS of Yeast-based Assay for SARS-CoV PLP; AID 485353, 2010; 330,000 tested, 0.19% active; Potency, µM (top dose mostly 32.9 µM), for inactives: at the highest dose activity, positive = growth rescue, hits mostly activators; S. cerevisiae expressing SARS-CoV PLpro, growth rescue; calls by dose curve; also: potency is read from the fitted curve at half-maximal effect; 0% is about no effect; nearly all actives have a fitted effect of over 55% in size
Shiga toxin inh: A qHTS for Small Molecule Inhibitors of Shiga Toxin | Vero cells, Shiga toxin protein synthesis inhibition reporter | inhibition, % at 38.7 µM | 290,000 tested, 9.2% active; in the data active = inhibition mostly above about 28%, no sharp cut-off; inactive = mostly below about 43%; also: 0% is about no effect
Numbers without * were called inactive; u = inconclusive; x = no result given; [ ] = remark or other dose. Unless noted, calls follow the shape of the dose curve; as a rule, active = well fitted inhibition curve with a large enough effect; inconclusive = small, poorly fitted or top-dose-only effect, or another doubt; inactive = no such curve, though single readings can be large or run the other way.

SMILES | CHX counter | Pf growth 48h | Pf growth 96h | NS1 inh | SARS PLP yeast | Shiga toxin inh
O=C(CSc1nc2ccccc2[nH]1)Nc1nc(-c2ccc(Br)cc2)cs1 | 10 | u | 0% | 25% | -7% | 18
CC(=O)c1cccc(NC(=O)CC2S/C(=N/N=C3CCCCCC3)NC2=O)c1 (stereo not drawn) | -3 | 1% | 17% | 17% | -11% | 7
COc1ccc(CCNC(=O)c2cc(-c3ccc(C)c(C)c3O)n[nH]2)cc1OC | 11 | x | 15µM* | 19% | 9% | 6
Cc1nn(Cc2ccccc2)c(C)c1/C=N/NC(=O)c1ccccc1O | 42* | u | u | -11% | -2% | 99*
O=c1oc(Nc2cccc(Cl)c2)nc2ccccc12 | 36* | 57% | 11% | 2% | 2% | 47*
Cc1ccc(-c2cnn(-c3ccccc3)c2N)cc1 | 32* | 232% | 412% | -3% | -4% | 41*
O=C(CCNS(=O)(=O)c1ccccc1)OCC(=O)c1ccc(Cl)cc1 | x | 8% | 1% | x | u | x
CN1CCN(c2ccc(NC(=O)c3ccc(Cl)cc3)cn2)CC1 | 42* | u | u | x | 1% | 23
Cc1ccsc1/C=N/NC(=S)NCCc1ccccc1 | 32* | 14% | 0% | x | -7% | 31*
Cc1cc(N)n(Cc2ccc(Cl)cc2)n1 | -3 | 0% | 72% | 4% | 0% | 7
Clc1ccc(Cn2ccc(C3CC3)n2)cc1 | 31* | 88% | 98% | 7% | 2% | 66*
CCOC(=O)CC(=O)CSc1nc2c(cc1C#N)CCCCCC2 | -2 | 2.3µM* | 1.2µM* | 4% | -2% | 13
Nc1[nH]n(-c2ccccc2)c(=O)c1N=Nc1ccccc1 | 61* | 243% | 126% | -23% | -2% | 61*
COC(=O)C1=CN(Cc2ccc(F)cc2)C=C(C(=O)OC)C1c1cc(OC)c(OC)c(OC)c1 | -3 | 1.3µM* | -28% | -3% | 2% | -4
COc1cccc(C(CNC(=O)C(c2ccccc2)c2ccccc2)N(C)C)c1 (stereo not drawn) | 8 | -6% | -15% | 4% | 0% | -5
COc1ccc(CN(C(=O)c2cc3ccccc3oc2=O)C2CCCC2)cc1 | -1 | -17% | 4% | -10% | -20% | 12
O=C(NCCc1c[nH]c2ccccc12)OCCCCOC(=O)NCCc1c[nH]c2ccccc12 | x | 10µM* | u | x | -4% | x
Cc1ccc(C(=O)CCC(=O)Nc2cc(C)ccn2)cc1 | x | u | u | x | 4% | x
COc1ccc(C2CC(c3cccc(Cl)c3)n3nc(N)nc3N2)cc1 (stereo not drawn) | -2 | 10% | 9.3µM* | 8% | 1% | -6
c1ccc(Cn2nnnc2C(c2cccnc2)N2CCN(c3ccccc3)CC2)cc1 (stereo not drawn) | 12 | 13µM* | x | -154% | -12% | -16
CCCN1C(=O)C2(OCCO2)c2cc(Cl)ccc21 | -1 | 11% | 7% | -13% | 2% | -1
CCOC(=O)c1cc(C)sc1NC(=O)CN1CCN(C(=O)C2CCCO2)CC1 (stereo not drawn) | -1 | u | 40% | -14% | -2% | -32
O=C(Nc1ccc(Br)cc1)N1CCc2ccccc2C1 | 53* | 62% | -27% | -32% | -11% | 126*
CC(=O)c1ccccc1NC(=O)COC(=O)CN1C(=O)C2CCCCC2C1=O (stereo not drawn) | x | -24% | -22% | x | -1% | x
Cc1ccc(NC(=O)c2cnccn2)c(C)c1 | 21* | 74% | 241% | -8% | -5% | 38*
COC(=O)c1ccccc1NC(=O)c1ccccc1OC | -1 | 9% | 6% | -82% | -3% | 34
Cc1cc(OCCNCCO)cc(C)c1Cl | 1 | -21% | 2% | -16% | 3% | -11
COc1cccc(C(=O)O/N=C(\N)c2ccccn2)c1 | -9 | 5% | -11% | -32% | -15% | -15

Assay outcomes (PubChem)
